# From article PMC9911399, “Two distinct binding modes provide the RNA-binding protein RbFox with extraordinary sequence specificity”
# Numbering of substitutions follows the chain as printed; changes in the protein carry UniProt numbers. The full ranking holds about 16,000 sequences; the median of “ka relative to ugcaugu” is about 0.096, and the highest 2% start at about 0.35. The sample as a whole holds a higher share of the highest values than the screen did.
# T1: RBFOX1 RRM RbFoxmut (Fox-RRM*) (Homo sapiens, UniProt Q9NWB1 109-208, R118D;E147R;N151S;E152T)
# T1 sequence: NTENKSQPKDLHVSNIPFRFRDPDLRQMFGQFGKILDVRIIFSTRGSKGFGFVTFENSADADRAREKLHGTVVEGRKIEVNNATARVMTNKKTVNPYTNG
# B1: GAUUAAU (DNA:RNA)
# RNA: GGGAGACCGGAAUUCAGAUUGUCCGAUUAAUUUAAAUCCCGUCGUAGCCACCA
# DNA 1: CAATCTGAATTCCGGTCTCCC
# DNA 2: TGGTGGCTACGACGGGATT
# B2: UUGCUUC (DNA:RNA)
# RNA: GGGAGACCGGAAUUCAGAUUGUCCUUGCUUCUUAAAUCCCGUCGUAGCCACCA
# DNA 1: CAATCTGAATTCCGGTCTCCC
# DNA 2: TGGTGGCTACGACGGGATT
# B3: AGAGUCA (DNA:RNA)
# RNA: B2 RNA with U25A, U26G, G27A, C28G, U30C, C31A
# DNA 1: CAATCTGAATTCCGGTCTCCC
# DNA 2: TGGTGGCTACGACGGGATT
# B4: UCCAGUA (DNA:RNA)
# RNA: B2 RNA with U26C, G27C, C28A, U29G, C31A
# DNA 1: CAATCTGAATTCCGGTCTCCC
# DNA 2: TGGTGGCTACGACGGGATT
# B5: GAAAAUG (DNA:RNA)
# RNA: B1 RNA with U27A, U28A, A30U, U31G
# DNA 1: CAATCTGAATTCCGGTCTCCC
# DNA 2: TGGTGGCTACGACGGGATT
# B6: GACCGUC (DNA:RNA)
# RNA: B2 RNA with U25G, U26A, G27C, U29G
# DNA 1: CAATCTGAATTCCGGTCTCCC
# DNA 2: TGGTGGCTACGACGGGATT
# B7: GAAUGUC (DNA:RNA)
# RNA: B1 RNA with U27A, A29G, A30U, U31C
# DNA 1: CAATCTGAATTCCGGTCTCCC
# DNA 2: TGGTGGCTACGACGGGATT
# B8: AAAGCCU (DNA:RNA)
# RNA: B1 RNA with G25A, U27A, U28G, A29C, A30C
# DNA 1: CAATCTGAATTCCGGTCTCCC
# DNA 2: TGGTGGCTACGACGGGATT
# B9: CUAUCCC (DNA:RNA)
# RNA: B2 RNA with U25C, G27A, C28U, U29C, U30C
# DNA 1: CAATCTGAATTCCGGTCTCCC
# DNA 2: TGGTGGCTACGACGGGATT
# B10: GAAGAAU (DNA:RNA)
# RNA: B1 RNA with U27A, U28G
# DNA 1: CAATCTGAATTCCGGTCTCCC
# DNA 2: TGGTGGCTACGACGGGATT
# B11: CGUUCGG (DNA:RNA)
# RNA: B1 RNA with G25C, A26G, A29C, A30G, U31G
# DNA 1: CAATCTGAATTCCGGTCTCCC
# DNA 2: TGGTGGCTACGACGGGATT
# B12: GGGUUCG (DNA:RNA)
# RNA: B1 RNA with A26G, U27G, A29U, A30C, U31G
# DNA 1: CAATCTGAATTCCGGTCTCCC
# DNA 2: TGGTGGCTACGACGGGATT
# B13: CGGUUCG (DNA:RNA)
# RNA: B2 RNA with U25C, U26G, C28U, U30C, C31G
# DNA 1: CAATCTGAATTCCGGTCTCCC
# DNA 2: TGGTGGCTACGACGGGATT
# B14: GGUUAUG (DNA:RNA)
# RNA: B1 RNA with A26G, A30U, U31G
# DNA 1: CAATCTGAATTCCGGTCTCCC
# DNA 2: TGGTGGCTACGACGGGATT
# B15: GUUCGGG (DNA:RNA)
# RNA: B1 RNA with A26U, U28C, A29G, A30G, U31G
# DNA 1: CAATCTGAATTCCGGTCTCCC
# DNA 2: TGGTGGCTACGACGGGATT
# B16: GUCCCGG (DNA:RNA)
# RNA: B2 RNA with U25G, G27C, U29C, U30G, C31G
# DNA 1: CAATCTGAATTCCGGTCTCCC
# DNA 2: TGGTGGCTACGACGGGATT
# B17: GGGGUUC (DNA:RNA)
# RNA: B2 RNA with U25G, U26G, C28G
# DNA 1: CAATCTGAATTCCGGTCTCCC
# DNA 2: TGGTGGCTACGACGGGATT
# B18: CGUUAUG (DNA:RNA)
# RNA: B1 RNA with G25C, A26G, A30U, U31G
# DNA 1: CAATCTGAATTCCGGTCTCCC
# DNA 2: TGGTGGCTACGACGGGATT
# B19: GGUUCGG (DNA:RNA)
# RNA: B1 RNA with A26G, A29C, A30G, U31G
# DNA 1: CAATCTGAATTCCGGTCTCCC
# DNA 2: TGGTGGCTACGACGGGATT
# B20: GUAAAAU (DNA:RNA)
# RNA: B1 RNA with A26U, U27A, U28A
# DNA 1: CAATCTGAATTCCGGTCTCCC
# DNA 2: TGGTGGCTACGACGGGATT
# Target: T1, RBFOX1 RRM RbFoxmut (Fox-RRM*)
# Assay: EMSA; HiTS-Eq, 1 nM pool, 10 min; buffer printed only for the single-RNA assays: 10 mM Tris pH 7.5, 150 mM NaCl, 3.4 mM EDTA, 0.001% NP-40, 30 C
# Conditions: tags: His6 N-terminal (pET28a); label: 5' 32P
# Summary of the method: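 A pool of RNA with 7 randomized nucleotides, 5′-radiolabelled and with DNA-annealed flanks, was equilibrated at 1 nM for 10 min in 50 µL with purified RbFox RRM, wild type or mutant, across increasing protein concentrations. Free RNA was separated by 8% native PAGE, excised, reverse-transcribed, barcoded by PCR and sequenced. Relative association constants were obtained from read-count changes of each RNA species versus the control reaction and normalised to the cognate motif.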
row,Binder,binding signal
1,B1,0.0998 KA relative to UGCAUGU
2,B2,0.157 KA relative to UGCAUGU
3,B3,0.106 KA relative to UGCAUGU
4,B4,0.135 KA relative to UGCAUGU
5,B5,0.1 KA relative to UGCAUGU
6,B6,0.0863 KA relative to UGCAUGU
7,B7,0.55 KA relative to UGCAUGU
8,B8,0.0705 KA relative to UGCAUGU
9,B9,0.0664 KA relative to UGCAUGU
10,B10,0.0873 KA relative to UGCAUGU
11,B11,0.115 KA relative to UGCAUGU
12,B12,0.4 KA relative to UGCAUGU
13,B13,0.371 KA relative to UGCAUGU
14,B14,0.585 KA relative to UGCAUGU
15,B15,0.0874 KA relative to UGCAUGU
16,B16,0.0859 KA relative to UGCAUGU
17,B17,0.239 KA relative to UGCAUGU
18,B18,0.269 KA relative to UGCAUGU
19,B19,0.126 KA relative to UGCAUGU
20,B20,0.0936 KA relative to UGCAUGU
